Assay outcomes (PubChem)
Nrf2 inh – Nrf2 qHTS screen for inhibitors; A549 ARE-Fluc reporter, luciferase luminescence, 18-24 h; Potency, µM (doses to about 46 µM), inactives show at the top dose activity change, negative = inhibition, actives largely listed as inhibitors; hit rate 2.1% among 360,000; AID 504444, 2011; note: % is set by controls: 0 for no effect and ±100 for the full control effect; nearly all actives have a fitted effect of over 60% in size
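Nrf2 function is reported as luminescence of an ARE-controlled luciferase in A549 cells. Compounds were tested at several concentrations, and a CellTiter-Fluor read on the same wells flagged cytotoxicity.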
Nrf2 activator – qHTS of Nrf2 Activators. Potency, µM (highest dose often 46.1 µM), without a hit: top-dose activation, hits mostly activators. hit rate 0.31% among 410,000. AREc32 ARE-luciferase reporter (MCF7-derived line), luminescence, 24 h; note: % of control where 0% means no effect; nearly all actives have a fitted effect of over 65% in size
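AREc32 cells carrying an ARE-driven firefly luciferase, 1000 cells/well in OPTI-MEM with 5% FBS, dosed after overnight attachment and incubated 24 hr at 37 deg C. Steady-Glo luminescence read after 30 min at RT.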
A549 tox – Nrf2 qHTS screen for inhibitors: counterscreen for cytotoxicity. A549 ARE-Fluc cells, CellTiter-Fluor viability, 18-24 h. Potency, µM (doses to about 46 µM), for the others: top-dose activity change, negative = cytotoxicity, hits mostly inhibitors. hit rate 0.16% among 390,000. AID 504648, 2011; note: % is set by controls: 0 for no effect and ±100 for the full control effect
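A549 ARE_Fluc cells in 5% FBS OPTI-MEM were exposed to compounds in concentration-response for 18-24 h at 37 deg C. Viability was read by CellTiter-Fluor fluorescence (Ex 405/Em 525) after 30 min, before the luciferase read.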
Rango-impB inh – qHTS Assay for Inhibitors of Rango (Ran-regulated importin-beta cargo) - Importin beta complex formation | Rango CFP/YFP FRET sensor + importin beta, 45 min | Potency, µM (doses to about 92.2 µM), inactives show top-dose inhibition of complex formation | Importin subunit beta-1 (Homo sapiens), Q14974 | hit rate 0.031% among 340,000; calls by dose curve;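 note: 0% = DMSO wells and 100% = buffer wells lacking importin beta; nearly all actives have a fitted effect of over 15% in size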
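FRET biosensor Rango (snurportin 1 IBB between N-terminal EYFP and C-terminal Cerulean), 50 nM in PBS/1 mM DTT/0.02% Tween-20/0.1% BSA, preincubated 5 min RT with compound; 0.125 microM importin beta added, 45 min RT, CFP/YFP FRET ratio read.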
Rango release inh – qHTS Assay for Inhibitors of RanGTP induced Rango (Ran-regulated importin-beta cargo) - Importin beta complex dissociation | Potency, µM (series often up to 46.1 µM), for inactives: top-dose activity change, negative = inhibition | Biochemical FRET Rango-importin beta, RanGTP-induced dissociation | AID 540253, 2011 | hit rate 0.071% among 340,000; calls by dose curve; note: % of control where 0% means no effect; nearly all actives have a fitted effect of over 45% in size
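Rango FRET biosensor (snurportin-1 IBB flanked by N-terminal EYFP and C-terminal CFP10) at 0.1 uM, with 0.25 uM importin beta in PBS, 1mM DTT, 0.02% Tween-20, 0.1% BSA. 0.6 uM Ran, 2mM GTP and 0.2 uM RCC1 were then added for 45 min at room temperature. Inhibition read as loss of FRET rise.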
Numbers without * were called inactive; ? = inconclusive; . = not tested or not shown; [ ] = another dose, or the depositor's remark. A selection: hits, their analogues and other compounds. The true share with any hit is near 2.3%. Unless noted, calls come from the whole dose curve; as a rule, active = well fitted curve in the direction sought with a large enough effect; inconclusive = small, poorly fitted or top-dose-only effect, or another doubt; inactive = no such curve, though single readings can be large; an effect the other way counts as inactive or inconclusive. Potency is the fitted concentration of half-maximal effect.

SMILES	Nrf2 inh	Nrf2 activator	A549 tox	Rango-impB inh	Rango release inh
CC(=O)N1CCc2c(sc3c2c(=O)n(-c2cc(Cl)ccc2C)c(=O)n3Cc2ccccc2F)C1	7%	7%	-1%	.	.
O=C(CCc1ccccc1)NNC(=O)c1ccc(Cl)cc1	-25%	0%	2%	4%	-6%
Cc1ccc(C(=O)c2oc3ccccc3c2NC(=O)c2cc(-c3cc(C)ccc3O)n[nH]2)cc1	26µM*	3%	-26%	?	?
O=[N+]([O-])c1cc(S(=O)(=O)Nc2ccc(Cl)cc2)ccc1N/N=C/c1ccncc1	?	0%	-10%	1%	2%
CCOc1ccc(NC(=O)CSc2ccc(-c3ccccn3)nn2)cc1	-7%	0%	1%	2%	-1%
Cc1ccc(NC(=O)C2CCC(CNS(=O)(=O)c3ccc4c(c3)CCCC(=O)N4)CC2)cc1F (centres undefined)	?	5%	-5%	.	.
Cc1ccsc1C1C=C(c2cccc(Br)c2)Nc2ncnn21 (centres undefined)	-11%	7.9µM*	-4%	?	?
O=C(Cn1sc2ccccc2c1=O)NC12CC3CC(CC(C3)C1)C2	15%	13µM*	-1%	1%	2%
CCN(CC)CCC(c1ccc2c(c1)OCO2)c1c(OC)cc(OC)c2ccc(=O)oc12 (centres undefined)	7%	11%	16µM*	2%	-15%
O=C1C(=O)N(C2CCCC2)C(=O)N1Cc1c(F)cccc1Cl	6%	0%	-9%	-5%	20%
CC1=C(C(=O)OC2CCCCC2)C(c2ccc(N(C)C)cc2)NC(=O)N1 (centres undefined)	?	0%	-2%	?	-14%
CC1CCN(c2ccc3c(c2)S(=O)(=O)c2cccc(C(=O)NC4CCCCC4)c2C3=O)CC1	7%	0%	-1%	?	?
O=C(Nc1nc(-c2cc(Cl)sc2Cl)cs1)c1ccccc1	?	10µM*	?	0%	-5%
CC(C)(C)NC(=O)N1CCCC(C(=O)c2cccc(Cl)c2)C1 (centres undefined)	-18%	0%	1%	0%	15%
CCOC(=O)c1cnc(SC)nc1Oc1cccc(NC(=O)c2cccc(Cl)c2Cl)c1	-15%	0%	-7%	-4%	10%
O=C1N/C(=N\N=C\c2cccnc2)SC1Cc1ccc(SC(F)F)cc1 (centres undefined)	16µM*	0%	-21%	9%	-9%
COCCN(Cc1ccccc1)C(=O)c1cc(-c2ccc(OC)c(OC)c2)nc2ccccc12	18µM*	8%	?	6%	0%
COc1ccc([N+](=O)[O-])cc1NC(=O)C(C)OC(=O)/C=C/c1ccco1 (centres undefined)	-19%	13µM*	12%	4%	-6%
O=C(NCc1ccccc1)c1ccc(CSc2nc3cccnc3n2Cc2cccc(F)c2)cc1	?	4%	-12%	.	.
CC(C)(C)OC(=O)N1CCC(c2c(C(=O)NCc3cccs3)cnn2-c2cccc(F)c2)CC1	-24%	-1%	-4%	.	.
CCC(/C=C1\Sc2ccc(OC)cc2N1CCO)=C\c1sc2ccc(OC)cc2[n+]1CCO	?	?	21µM*	0%	1%
c1cc[n+](CCC[n+]2ccccc2)cc1	1%	-1%	1%	-2%	25%
O=C(CSc1ncnc2[nH]ncc12)Nc1nc(-c2ccc(F)c(F)c2)cs1	6.5µM*	7%	7%	-1%	11%
COc1ccc(-c2[nH]c(-c3ccc4c(c3)OCO4)nc2-c2ccccc2)cc1	21µM*	-1%	?	-2%	0%
Cc1cc(C)c(S(=O)(=O)NNC(=O)C2CCN(Cc3ccccc3)CC2)c(C)c1	9%	0%	4%	-1%	-7%
SMILES	Nrf2 inh	Nrf2 activator	A549 tox	Rango-impB inh	Rango release inh
CCOC(=O)c1cnc2ccc(OCC)cc2c1Nc1ccc(OCc2ccccc2Cl)cc1	21µM*	0%	-16%	.	.
COc1ccc(NC(=O)Nc2cc(F)ccc2C)cc1	21µM*	0%	-9%	-3%	-25%
CCC(Oc1ccc(F)cc1)C(=O)Nc1cc(-c2ccc(C)cc2)no1 (centres undefined)	-24%	7%	4%	.	.
Cc1nc(-c2ccc(S(=O)(=O)N3CCN(Cc4ccccc4)CC3)s2)cs1	16µM*	0%	3%	-3%	2%
c1ccc(-c2nnc(C3CC(c4ccncc4)=NO3)o2)cc1 (centres undefined)	?	-1%	0%	-1%	-2%
O=C(CSc1ccc(-c2ccccn2)nn1)Nc1ccc(F)c(F)c1	3.3µM*	4%	-8%	1%	-9%
CCN(CC)CCC(c1cc(OC)c(OC)c(OC)c1)c1c(OC)cc(OC)c2c(C)cc(=O)oc12 (centres undefined)	0%	10%	?	-1%	-4%
CC1Cc2ccccc2N1C(=O)CN1CCC(n2nnc3cc(C(F)(F)F)ccc32)CC1 (centres undefined)	16µM*	4%	?	-2%	7%
O=C(O)c1ccc(NC2=C(Cl)C(=O)c3ccccc3C2=O)cc1	1%	10%	-11%	3%	-10%
c1nc(N2CCN(Cc3ccc4c(c3)OCO4)CC2)c2[nH]cnc2n1	8%	-1%	10%	-6%	?
CCCc1ccc(OC(=O)c2ccc(O)cc2Cl)cc1	?	3%	-2%	-4%	9%
O=C(c1cccc(Cl)c1)N1c2ncnn2C2(CCCCC2)[C@@H]2CCCC[C@@H]21	-16%	-1%	-1%	.	.
O=C(CSc1nnnn1-c1ccc2c(c1)OCCO2)Nc1nc2c(s1)CCCC2	13µM*	3%	?	6%	-17%
Cc1ccc(-c2cn3c(=O)cc(C)[nH]c3n2)cc1	5.8µM*	0%	-15%	8%	3%
Nc1nc2c(nnn2C2CC(O)C(CO)O2)c(=O)[nH]1 (centres undefined)	.	-2%	.	.	.
O=C(Nc1cc2c(cc1Br)OCCO2)c1cccs1	?	13µM*	-9%	-1%	5%
CCn1c(SCC(=O)N2CC(C)OC(C)C2)nc2c([nH]c3ccccc32)c1=O (centres undefined)	-28%	2%	2%	2%	-2%
Cc1sc2ncn(CC(=O)NCC(=O)N3CCN(c4ccc(F)cc4)CC3)c(=O)c2c1C	8.2µM*	0%	-1%	-2%	-25%
N#Cc1ccc(S(=O)(=O)N2CCC(C(=O)N3CCN(Cc4ccc5c(c4)OCO5)CC3)CC2)cc1	18µM*	0%	-8%	0%	0%
C=CCOc1ccc(CN(C)C(=O)CNC(=O)c2ccc(-c3ccccc3)cc2)cc1	16µM*	2%	-21%	0%	-8%
Cc1cccc(C)c1-n1c(SCC(=O)N2CC(=O)Nc3ccccc32)nc2ccccc2c1=O	23µM*	-1%[9.22 µM]	-16%	?	0%
CCOc1cc(C2NN=C(c3ccccc3)S2)ccc1OCc1ccc(F)cc1 (centres undefined)	?	11µM*	-2%	0%	-3%
